# About 8,800 targets were measured; listed, in parts, are those with a hit and a random draw of the rest. About 0.5% of all pairs of compound and target were hits. Values without a mark were called inactive.
# Key:
# Experiment in all cases: log2 fold change, soluble protein after heating vs DMSO (PISA); higher = thermal stabilisation; K562 lysate, 10 uM; active = over 0.2 and 3.5 SD of the protein, either way, in both replicates (recomputed)
# lapatinib = compound: CS(=O)(=O)CCNCc1ccc(-c2ccc3ncnc(Nc4ccc(OCc5cccc(F)c5)c(Cl)c4)c3c2)o1 [lapatinib]
# Summary of the method: (§1)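 Following dounce homogenisation of K562 pellets in PBS pH 7.4 with 1 mM MgCl2, crude extract at 1 mg/mL protein was incubated for 30 min with 10 μM compound. Aliquots were then heated for 3 min over 48°C-58°C and pooled, NP-40 was added to 0.5% at 4°C, and soluble protein was recovered as the supernatant at 21,000xg for 90 min. Channel-sum-equalised TMTpro 16plex LC-MS/MS quantified this protein. Each value, from duplicates, is a log-two fold change in thermal stability relative to solvent controls.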
# pictilisib = compound: CS(=O)(=O)N1CCN(Cc2cc3nc(-c4cccc5[nH]ncc45)nc(N4CCOCC4)c3s2)CC1 [pictilisib]
# Summary of the method: as §1
# crizotinib = compound: C[C@@H](Oc1cc(-c2cnn(C3CCNCC3)c2)cnc1N)c1c(Cl)ccc(F)c1Cl [crizotinib]
# Summary of the method: as §1
# [1] = compound: C[C@H](C1=CC=C(C=C1)C(=O)NC2=C3C=CNC3=NC=C2)N
# Summary of the method: as §1
# duvelisib = compound: C[C@H](Nc1ncnc2nc[nH]c12)c1cc2cccc(Cl)c2c(=O)n1-c1ccccc1 [duvelisib]
# Summary of the method: as §1
# gandotinib = compound: Cc1cc(Nc2cc(CN3CCOCC3)c3nc(C)c(Cc4ccc(Cl)cc4F)n3n2)n[nH]1 [gandotinib]
# Summary of the method: as §1
# tozasertib = compound: Cc1cc(Nc2cc(N3CCN(C)CC3)nc(Sc3ccc(NC(=O)C4CC4)cc3)n2)n[nH]1 [tozasertib]
# Summary of the method: as §1
# doramapimod = compound: Cc1ccc(-n2nc(C(C)(C)C)cc2NC(=O)Nc2ccc(OCCN3CCOCC3)c3ccccc23)cc1 [doramapimod]
# Summary of the method: as §1
# bafetinib = compound: Cc1ccc(NC(=O)c2ccc(CN3CC[C@H](N(C)C)C3)c(C(F)(F)F)c2)cc1Nc1nccc(-c2cncnc2)n1 [bafetinib]
# Summary of the method: as §1
# [2] = compound: Cc1cccc(CC(=O)N2CCc3c2ccc(-c2cn(C)c4ncnc(N)c24)c3F)n1
# Summary of the method: as §1
# UniProt Q9BPZ3, sequence (Q9BPZ3 whole entry, looked up): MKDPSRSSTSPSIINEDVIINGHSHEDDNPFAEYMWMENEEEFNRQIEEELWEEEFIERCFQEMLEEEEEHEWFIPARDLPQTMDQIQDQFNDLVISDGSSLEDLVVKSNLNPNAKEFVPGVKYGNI
# UniProt Q9Y530, sequence (Q9Y530 whole entry, looked up): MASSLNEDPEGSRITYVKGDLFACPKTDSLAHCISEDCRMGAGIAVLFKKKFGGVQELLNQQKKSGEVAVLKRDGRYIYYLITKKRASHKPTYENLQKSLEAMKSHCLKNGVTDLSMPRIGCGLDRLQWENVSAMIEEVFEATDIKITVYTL
# UniProt O95644, sequence (O95644 whole entry, looked up): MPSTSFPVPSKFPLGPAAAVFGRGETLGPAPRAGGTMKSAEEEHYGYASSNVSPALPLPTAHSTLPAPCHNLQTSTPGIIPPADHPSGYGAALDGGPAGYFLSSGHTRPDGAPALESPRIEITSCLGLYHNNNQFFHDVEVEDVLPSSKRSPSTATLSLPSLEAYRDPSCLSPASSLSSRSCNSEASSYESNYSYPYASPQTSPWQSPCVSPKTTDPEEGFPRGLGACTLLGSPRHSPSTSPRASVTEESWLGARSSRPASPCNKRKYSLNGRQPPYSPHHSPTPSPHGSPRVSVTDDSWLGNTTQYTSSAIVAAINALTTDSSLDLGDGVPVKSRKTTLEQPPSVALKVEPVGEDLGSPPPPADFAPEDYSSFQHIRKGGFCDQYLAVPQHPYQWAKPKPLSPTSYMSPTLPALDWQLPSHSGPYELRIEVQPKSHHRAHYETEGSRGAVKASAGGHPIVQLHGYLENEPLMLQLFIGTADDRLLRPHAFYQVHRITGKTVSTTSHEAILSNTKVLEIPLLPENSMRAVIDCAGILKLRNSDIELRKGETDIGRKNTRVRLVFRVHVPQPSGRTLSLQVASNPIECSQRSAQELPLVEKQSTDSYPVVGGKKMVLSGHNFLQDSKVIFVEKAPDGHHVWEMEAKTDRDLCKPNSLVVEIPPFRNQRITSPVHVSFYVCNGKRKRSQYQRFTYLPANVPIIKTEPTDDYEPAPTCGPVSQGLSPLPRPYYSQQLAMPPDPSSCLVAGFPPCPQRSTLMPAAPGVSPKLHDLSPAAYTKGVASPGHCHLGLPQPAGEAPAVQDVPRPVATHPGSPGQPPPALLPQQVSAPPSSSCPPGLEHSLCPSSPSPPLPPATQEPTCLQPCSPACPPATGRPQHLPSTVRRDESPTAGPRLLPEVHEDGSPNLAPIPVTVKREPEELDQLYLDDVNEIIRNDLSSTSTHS
# UniProt Q12769, sequence (Q12769 whole entry, looked up): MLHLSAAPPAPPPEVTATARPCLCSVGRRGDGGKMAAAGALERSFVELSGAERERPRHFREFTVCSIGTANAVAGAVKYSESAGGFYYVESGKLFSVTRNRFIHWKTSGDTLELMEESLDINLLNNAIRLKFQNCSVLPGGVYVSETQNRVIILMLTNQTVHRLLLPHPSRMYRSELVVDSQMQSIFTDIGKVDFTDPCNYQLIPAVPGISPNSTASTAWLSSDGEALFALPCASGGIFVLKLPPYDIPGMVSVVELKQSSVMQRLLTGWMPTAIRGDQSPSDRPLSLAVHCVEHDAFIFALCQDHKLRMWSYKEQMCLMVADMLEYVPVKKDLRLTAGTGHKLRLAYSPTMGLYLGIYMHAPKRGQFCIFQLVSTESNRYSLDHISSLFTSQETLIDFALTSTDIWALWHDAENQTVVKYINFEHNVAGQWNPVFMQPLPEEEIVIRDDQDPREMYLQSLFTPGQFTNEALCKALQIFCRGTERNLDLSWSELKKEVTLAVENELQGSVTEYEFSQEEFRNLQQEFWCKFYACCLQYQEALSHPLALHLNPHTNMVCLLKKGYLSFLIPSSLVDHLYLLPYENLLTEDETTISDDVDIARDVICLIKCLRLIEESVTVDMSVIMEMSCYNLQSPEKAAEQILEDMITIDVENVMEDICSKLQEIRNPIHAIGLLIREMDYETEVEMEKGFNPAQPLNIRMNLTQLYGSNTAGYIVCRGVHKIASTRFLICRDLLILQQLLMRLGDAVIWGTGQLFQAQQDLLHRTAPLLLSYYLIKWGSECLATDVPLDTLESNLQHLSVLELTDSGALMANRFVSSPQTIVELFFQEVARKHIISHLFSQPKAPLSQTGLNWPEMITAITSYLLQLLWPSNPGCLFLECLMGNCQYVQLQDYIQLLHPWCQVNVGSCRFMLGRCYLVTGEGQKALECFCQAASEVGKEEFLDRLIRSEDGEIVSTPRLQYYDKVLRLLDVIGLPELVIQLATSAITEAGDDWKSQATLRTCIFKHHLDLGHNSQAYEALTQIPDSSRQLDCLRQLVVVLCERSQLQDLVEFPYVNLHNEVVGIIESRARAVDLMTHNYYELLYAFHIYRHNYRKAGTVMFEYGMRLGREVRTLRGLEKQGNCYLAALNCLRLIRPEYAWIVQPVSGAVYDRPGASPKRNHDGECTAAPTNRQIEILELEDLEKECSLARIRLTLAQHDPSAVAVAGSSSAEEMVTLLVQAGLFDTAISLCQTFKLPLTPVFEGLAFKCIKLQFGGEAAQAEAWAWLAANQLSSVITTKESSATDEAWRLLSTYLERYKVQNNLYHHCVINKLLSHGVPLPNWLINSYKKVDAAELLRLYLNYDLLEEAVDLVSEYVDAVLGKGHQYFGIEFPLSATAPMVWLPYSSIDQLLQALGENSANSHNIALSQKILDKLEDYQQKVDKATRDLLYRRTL
# UniProt Q9BXS6, sequence (Q9BXS6 whole entry, looked up): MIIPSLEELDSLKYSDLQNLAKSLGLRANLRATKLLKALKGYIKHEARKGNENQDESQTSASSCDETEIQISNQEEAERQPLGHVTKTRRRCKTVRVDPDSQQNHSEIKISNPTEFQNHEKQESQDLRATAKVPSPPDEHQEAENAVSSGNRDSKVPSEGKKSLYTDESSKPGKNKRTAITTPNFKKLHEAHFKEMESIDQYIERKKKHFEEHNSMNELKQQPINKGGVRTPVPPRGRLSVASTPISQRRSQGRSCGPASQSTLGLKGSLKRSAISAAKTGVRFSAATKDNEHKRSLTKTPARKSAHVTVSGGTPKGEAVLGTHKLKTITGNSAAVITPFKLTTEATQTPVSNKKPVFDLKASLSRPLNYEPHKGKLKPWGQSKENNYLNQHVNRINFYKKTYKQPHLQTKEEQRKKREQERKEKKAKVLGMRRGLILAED
# UniProt Q96IY1, sequence (Q96IY1 whole entry, looked up): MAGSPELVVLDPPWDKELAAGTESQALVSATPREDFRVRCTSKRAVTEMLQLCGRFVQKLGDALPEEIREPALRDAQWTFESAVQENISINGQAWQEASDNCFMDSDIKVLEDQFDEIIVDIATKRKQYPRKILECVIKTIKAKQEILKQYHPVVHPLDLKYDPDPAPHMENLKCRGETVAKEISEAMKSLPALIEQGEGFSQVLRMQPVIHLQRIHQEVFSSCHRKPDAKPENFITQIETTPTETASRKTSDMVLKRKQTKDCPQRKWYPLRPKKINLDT
# UniProt Q9UFN0, sequence (Q9UFN0 whole entry, looked up): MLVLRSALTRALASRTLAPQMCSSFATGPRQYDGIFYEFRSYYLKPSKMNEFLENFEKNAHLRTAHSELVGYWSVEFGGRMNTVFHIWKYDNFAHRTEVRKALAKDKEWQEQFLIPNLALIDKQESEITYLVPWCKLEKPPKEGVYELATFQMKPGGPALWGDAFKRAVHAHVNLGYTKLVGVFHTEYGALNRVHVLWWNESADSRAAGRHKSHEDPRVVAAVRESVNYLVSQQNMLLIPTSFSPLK
# UniProt P04181, sequence (P04181 whole entry, looked up): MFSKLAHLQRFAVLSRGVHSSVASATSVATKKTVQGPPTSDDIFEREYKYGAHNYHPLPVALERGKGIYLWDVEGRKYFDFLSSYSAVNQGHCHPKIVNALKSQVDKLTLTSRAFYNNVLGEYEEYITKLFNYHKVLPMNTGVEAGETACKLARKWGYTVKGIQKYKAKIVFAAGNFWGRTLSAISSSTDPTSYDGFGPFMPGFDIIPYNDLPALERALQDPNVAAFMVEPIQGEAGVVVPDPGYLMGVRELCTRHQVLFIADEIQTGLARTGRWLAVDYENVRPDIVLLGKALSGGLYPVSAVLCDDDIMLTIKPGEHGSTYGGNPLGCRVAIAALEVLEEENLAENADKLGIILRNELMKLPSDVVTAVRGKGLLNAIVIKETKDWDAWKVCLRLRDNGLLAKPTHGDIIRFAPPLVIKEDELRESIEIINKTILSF
# UniProt Q9Y639, sequence (Q9Y639 whole entry, looked up): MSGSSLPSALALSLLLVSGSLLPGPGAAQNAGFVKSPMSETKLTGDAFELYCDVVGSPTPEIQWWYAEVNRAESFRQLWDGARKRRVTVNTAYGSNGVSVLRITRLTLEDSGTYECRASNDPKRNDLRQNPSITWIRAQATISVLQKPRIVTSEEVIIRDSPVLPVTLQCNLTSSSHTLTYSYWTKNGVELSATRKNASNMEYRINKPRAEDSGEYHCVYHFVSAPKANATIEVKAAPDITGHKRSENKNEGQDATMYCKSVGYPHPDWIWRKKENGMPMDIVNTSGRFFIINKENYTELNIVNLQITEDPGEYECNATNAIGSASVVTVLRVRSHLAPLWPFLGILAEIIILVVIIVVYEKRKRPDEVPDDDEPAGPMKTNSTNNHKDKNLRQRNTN
# UniProt Q9NZJ9, sequence (Q9NZJ9 whole entry, looked up): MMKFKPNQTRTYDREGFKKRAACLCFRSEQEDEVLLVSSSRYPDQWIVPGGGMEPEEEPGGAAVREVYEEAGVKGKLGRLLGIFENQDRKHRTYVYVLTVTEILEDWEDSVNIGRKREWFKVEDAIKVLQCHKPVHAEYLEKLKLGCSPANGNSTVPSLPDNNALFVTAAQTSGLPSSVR
# UniProt Q96KB5, sequence (Q96KB5 whole entry, looked up): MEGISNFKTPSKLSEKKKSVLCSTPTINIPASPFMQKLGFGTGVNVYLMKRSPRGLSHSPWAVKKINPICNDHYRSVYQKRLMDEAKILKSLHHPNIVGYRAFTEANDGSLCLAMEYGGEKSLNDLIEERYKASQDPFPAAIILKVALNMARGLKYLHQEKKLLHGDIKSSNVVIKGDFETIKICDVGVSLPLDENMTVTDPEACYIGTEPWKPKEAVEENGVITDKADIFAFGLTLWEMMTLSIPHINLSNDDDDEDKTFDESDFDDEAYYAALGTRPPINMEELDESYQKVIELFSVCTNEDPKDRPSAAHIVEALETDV
Target,log2 fold change (lapatinib),log2 fold change (pictilisib),log2 fold change (crizotinib),log2 fold change [1],log2 fold change (duvelisib),log2 fold change (gandotinib),log2 fold change (tozasertib),log2 fold change (doramapimod),log2 fold change (bafetinib),log2 fold change [2]
NUP93 (UniProt Q8N1F7),-0.011,-0.029,-0.03,-0.027,-0.03,-0.158,0.015,0.022,-0.054,0.07
NFATC1 (UniProt O95644),-0.003,-0.088,-0.111,-0.136,0.007,0.132,-0.002,0.017,-0.043,0.179
NIPSNAP3A (UniProt Q9UFN0),-0.007,-0.031,0.021,0.466 (active),0.03,-0.197,-0.011,-0.029,0.061,-0.276 (active)
MYD88 isoform 6 (UniProt Q99836),0.014,-0.006,-0.007,-0.032,0.03,-0.009,0.068,0.019,-0.018,0
NUB1 (UniProt Q9Y5A7),-0.002,-0.022,0.012,0.009,-0.004,0.011,0.027,-0.023,-0.047,-0.002
NEBL (UniProt O76041),0.054,-0.046,0.09,0.106,0.023,-0.204,0.01,-0.006,-0.037,-0.076
NAA35 (UniProt Q5VZE5),0.009,0.032,-0.031,0.082,-0.007,-0.042,-0.003,0.031,-0.057,-0.022
NUDT4 isoform 2 (UniProt Q9NZJ9),-0.002,0.006,-0.018,-0.055,-0.013,0.061,0.065,-0.009,-0.006,0.011
NUP160 (UniProt Q12769),0.004,-0.046,-0.028,0.003,-0.007,-0.102,0.015,0.032,-0.059,-0.007
OAT (UniProt P04181),-0.02,0.021,-0.034,-0.066,-0.025,0.063,0.01,-0.029,0,0.044
NUP205 (UniProt Q92621),-0.03,-0.041,-0.1,-0.047,-0.008,-0.143,0.015,0.043,-0.089,0.031
NIFK (UniProt Q9BYG3),-0.004,-0.019,-0.033,-0.027,0.009,0,0.036,-0.009,-0.026,0.064
PAXBP1 (UniProt Q9Y5B6),0.002,-0.077,-0.027,-0.037,-0.008,-0.029,0.012,0.038,-0.024,0.002
MRPS31 (UniProt Q92665),0.012,0.012,-0.02,-0.002,-0.015,-0.006,0.033,0.047,-0.009,0.051
OARD1 (UniProt Q9Y530),-0.001,-0.011,-0.003,-0.022,-0.015,-0.012,0.042,0.035,-0.023,0.037
NUSAP1 (UniProt Q9BXS6),-0.004,-0.018,0.045,-0.334 (active),-0.022,0.141,-0.001,-0.011,0.008,0.217 (active)
PAIP2 (UniProt Q9BPZ3),0.013,-0.036,0.021,-0.008,-0.04,0.022,0.035,0.043,0.073,0.02
PBK (UniProt Q96KB5),-0.024,-0.011,-0.005,0.013,-0.006,-0.066,-0.005,-0.021,-0.02,-0.01
NPTN (UniProt Q9Y639),-0.057,-0.045,-0.058,-0.011,0.049,0.003,0.007,0.056,-0.029,0.011
NOB1 (UniProt Q9ULX3),0.027,0.01,-0.019,0.283 (active),-0.033,-0.084,0.011,-0.023,-0.041,-0.048
MRPL53 (UniProt Q96EL3),0.022,-0.004,0.031,0.079,0,-0.04,0.016,0.009,0.005,0.012
N4BP2 (UniProt Q86UW6),0.003,0.054,0.002,-0.236 (active),0.028,0.014,-0.032,-0.015,-0.038,0.149
NEK9 (UniProt Q8TD19),-0.013,0.039,0.057,-0.092,0.006,0.108,0.025,-0.033,0.014,0.019
PARG (UniProt Q86W56),0.017,-0.035,-0.058,0.047,-0.02,-0.065,-0.033,0.005,-0.004,-0.01
MYCBP2 (UniProt O75592),-0.042,-0.026,-0.07,-0.028,0.023,0.054,0.023,0.016,-0.004,0.114
NSL1 (UniProt Q96IY1),-0.003,-0.032,0.051,0.001,-0.033,0.094,-0.01,-0.047,0.034,0.006
OSBP (UniProt P22059),-0.101,-0.046,0.007,0,0.037,-0.072,-0.015,-0.028,-0.093,0.03
NTMT1 (UniProt Q9BV86),-0.008,-0.008,-0.009,0.079,-0.026,-0.113,-0.041,0.025,0.025,-0.045
OCRL (UniProt Q01968),0.008,-0.029,-0.047,-0.029,-0.013,-0.009,0,0.033,0.001,0.047
NUMB (UniProt P49757),0.033,0.023,0.02,-0.057,0.029,0.097,0.047,0.125,-0.069,0.038
